Assay [1] has as its target Tyrosine-protein kinase SYK (Homo sapiens) (UniProt P43405). Conditions: at 10 µM.
The target in assay [2] is T1, Mitogen-activated protein kinase kinase kinase 7 (Homo sapiens) (UniProt O43318).
T1 sequence (whole entry): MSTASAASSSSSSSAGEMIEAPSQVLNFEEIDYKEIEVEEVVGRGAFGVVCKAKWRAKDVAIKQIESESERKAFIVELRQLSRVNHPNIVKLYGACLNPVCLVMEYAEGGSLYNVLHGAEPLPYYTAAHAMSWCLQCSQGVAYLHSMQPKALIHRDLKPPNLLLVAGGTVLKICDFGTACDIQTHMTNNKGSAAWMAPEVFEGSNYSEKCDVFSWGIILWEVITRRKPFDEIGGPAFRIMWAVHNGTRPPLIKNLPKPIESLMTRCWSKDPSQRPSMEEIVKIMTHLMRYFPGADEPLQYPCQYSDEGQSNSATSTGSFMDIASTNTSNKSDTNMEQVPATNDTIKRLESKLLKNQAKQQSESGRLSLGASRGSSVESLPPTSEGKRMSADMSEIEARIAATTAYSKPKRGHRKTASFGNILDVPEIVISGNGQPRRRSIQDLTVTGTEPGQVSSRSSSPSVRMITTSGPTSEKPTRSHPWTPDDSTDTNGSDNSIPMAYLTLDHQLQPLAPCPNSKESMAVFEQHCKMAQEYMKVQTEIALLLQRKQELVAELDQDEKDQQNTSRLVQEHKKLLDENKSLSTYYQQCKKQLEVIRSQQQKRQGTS
Conditions: at 1 µM.

Assay [3] addresses T1, Mitogen-activated protein kinase kinase kinase 7 (Homo sapiens). As to conditions: at 10 µM.
The target of assay [4] is T2, Serine/threonine-protein kinase TAO1 (Homo sapiens) (UniProt Q7L7X3).
T2 sequence (whole entry): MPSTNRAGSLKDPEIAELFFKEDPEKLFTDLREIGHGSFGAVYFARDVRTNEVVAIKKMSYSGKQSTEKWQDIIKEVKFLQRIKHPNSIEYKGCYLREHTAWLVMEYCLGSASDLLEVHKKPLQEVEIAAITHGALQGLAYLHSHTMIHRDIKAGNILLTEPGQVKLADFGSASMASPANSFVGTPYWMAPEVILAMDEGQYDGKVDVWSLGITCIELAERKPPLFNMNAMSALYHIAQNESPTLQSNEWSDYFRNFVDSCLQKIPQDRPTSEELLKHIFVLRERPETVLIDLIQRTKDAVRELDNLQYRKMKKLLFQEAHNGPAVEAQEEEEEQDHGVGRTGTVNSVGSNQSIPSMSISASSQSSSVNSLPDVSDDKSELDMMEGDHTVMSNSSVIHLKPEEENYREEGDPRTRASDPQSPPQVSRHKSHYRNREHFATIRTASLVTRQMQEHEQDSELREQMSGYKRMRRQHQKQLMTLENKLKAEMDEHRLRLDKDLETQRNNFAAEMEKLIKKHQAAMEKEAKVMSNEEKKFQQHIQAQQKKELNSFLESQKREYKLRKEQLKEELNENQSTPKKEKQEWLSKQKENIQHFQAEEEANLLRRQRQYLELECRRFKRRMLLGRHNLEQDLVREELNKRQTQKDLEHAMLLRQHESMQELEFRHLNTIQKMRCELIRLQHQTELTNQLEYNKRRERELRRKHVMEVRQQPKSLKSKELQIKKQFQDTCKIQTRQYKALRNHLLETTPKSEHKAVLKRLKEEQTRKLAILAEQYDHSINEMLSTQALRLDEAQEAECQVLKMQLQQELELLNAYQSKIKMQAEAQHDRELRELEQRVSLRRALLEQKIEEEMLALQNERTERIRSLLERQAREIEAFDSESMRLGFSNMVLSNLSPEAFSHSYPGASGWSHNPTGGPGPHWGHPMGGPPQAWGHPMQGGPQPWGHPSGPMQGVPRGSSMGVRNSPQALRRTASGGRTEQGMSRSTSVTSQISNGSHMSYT
Conditions: at 10 µM.

The target of assay [5] is T3, Serine/threonine-protein kinase TAO2 (Homo sapiens) (UniProt Q9UL54).
T3 sequence (whole entry): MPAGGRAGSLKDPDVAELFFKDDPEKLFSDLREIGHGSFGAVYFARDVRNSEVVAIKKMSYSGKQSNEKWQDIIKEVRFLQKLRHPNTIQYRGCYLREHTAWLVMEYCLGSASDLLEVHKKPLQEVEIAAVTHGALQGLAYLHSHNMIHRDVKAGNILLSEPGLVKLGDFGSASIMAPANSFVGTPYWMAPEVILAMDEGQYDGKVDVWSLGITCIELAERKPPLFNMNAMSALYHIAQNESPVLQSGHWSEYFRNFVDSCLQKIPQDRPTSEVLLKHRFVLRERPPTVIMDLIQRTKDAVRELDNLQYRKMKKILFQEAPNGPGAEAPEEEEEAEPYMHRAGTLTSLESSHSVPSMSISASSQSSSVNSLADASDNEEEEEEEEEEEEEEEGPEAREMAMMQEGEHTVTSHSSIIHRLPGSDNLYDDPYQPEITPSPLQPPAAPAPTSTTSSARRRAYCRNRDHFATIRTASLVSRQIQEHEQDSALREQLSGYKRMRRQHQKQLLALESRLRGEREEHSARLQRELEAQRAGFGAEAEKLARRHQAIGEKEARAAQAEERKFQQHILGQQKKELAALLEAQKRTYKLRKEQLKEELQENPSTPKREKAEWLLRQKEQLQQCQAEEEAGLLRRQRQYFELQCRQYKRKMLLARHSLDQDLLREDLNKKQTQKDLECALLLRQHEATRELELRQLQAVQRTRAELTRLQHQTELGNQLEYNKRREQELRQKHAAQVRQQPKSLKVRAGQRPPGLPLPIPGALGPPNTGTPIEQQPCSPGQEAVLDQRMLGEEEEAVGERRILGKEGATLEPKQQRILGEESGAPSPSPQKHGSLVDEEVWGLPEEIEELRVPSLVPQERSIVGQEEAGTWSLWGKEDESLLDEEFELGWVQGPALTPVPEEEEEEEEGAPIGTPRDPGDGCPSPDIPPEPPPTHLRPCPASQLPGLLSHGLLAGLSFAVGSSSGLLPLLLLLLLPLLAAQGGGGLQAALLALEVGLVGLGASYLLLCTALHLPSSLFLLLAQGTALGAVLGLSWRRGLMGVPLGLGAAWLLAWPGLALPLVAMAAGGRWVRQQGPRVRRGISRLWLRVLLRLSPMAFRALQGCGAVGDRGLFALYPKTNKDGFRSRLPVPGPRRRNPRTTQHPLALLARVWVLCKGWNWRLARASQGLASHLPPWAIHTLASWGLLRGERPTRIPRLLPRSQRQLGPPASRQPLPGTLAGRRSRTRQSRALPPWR
Conditions: at 10 µM.

The target in assay [6] is T4, Serine/threonine-protein kinase TAO3 (Homo sapiens) (UniProt Q9H2K8).
T4 sequence (whole entry): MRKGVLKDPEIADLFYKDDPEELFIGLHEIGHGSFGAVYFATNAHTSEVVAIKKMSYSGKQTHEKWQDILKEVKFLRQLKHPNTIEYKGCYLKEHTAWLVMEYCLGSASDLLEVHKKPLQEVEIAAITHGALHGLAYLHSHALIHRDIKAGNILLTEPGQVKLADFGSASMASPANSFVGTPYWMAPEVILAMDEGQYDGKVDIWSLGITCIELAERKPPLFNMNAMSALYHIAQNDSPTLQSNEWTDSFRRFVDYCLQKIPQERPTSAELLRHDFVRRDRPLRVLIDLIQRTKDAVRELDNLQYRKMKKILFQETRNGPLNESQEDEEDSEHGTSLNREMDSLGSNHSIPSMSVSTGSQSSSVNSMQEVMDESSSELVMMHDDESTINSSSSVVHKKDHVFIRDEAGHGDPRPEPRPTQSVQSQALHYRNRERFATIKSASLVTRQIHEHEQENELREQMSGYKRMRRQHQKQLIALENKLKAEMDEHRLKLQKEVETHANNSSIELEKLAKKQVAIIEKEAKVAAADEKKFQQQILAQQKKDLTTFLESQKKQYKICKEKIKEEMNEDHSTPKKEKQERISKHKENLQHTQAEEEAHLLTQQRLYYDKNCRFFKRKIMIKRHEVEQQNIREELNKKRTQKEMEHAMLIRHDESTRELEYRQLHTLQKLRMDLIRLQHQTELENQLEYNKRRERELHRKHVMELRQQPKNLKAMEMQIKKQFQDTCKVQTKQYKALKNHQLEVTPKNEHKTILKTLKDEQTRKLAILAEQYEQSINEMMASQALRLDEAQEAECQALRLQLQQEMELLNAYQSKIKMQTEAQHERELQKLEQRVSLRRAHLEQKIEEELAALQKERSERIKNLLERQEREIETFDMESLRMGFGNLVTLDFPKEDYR
Conditions: at 10 µM.

The target in assay [7] is T5, Serine/threonine-protein kinase TBK1 (Homo sapiens) (UniProt Q9UHD2).
T5 sequence (whole entry): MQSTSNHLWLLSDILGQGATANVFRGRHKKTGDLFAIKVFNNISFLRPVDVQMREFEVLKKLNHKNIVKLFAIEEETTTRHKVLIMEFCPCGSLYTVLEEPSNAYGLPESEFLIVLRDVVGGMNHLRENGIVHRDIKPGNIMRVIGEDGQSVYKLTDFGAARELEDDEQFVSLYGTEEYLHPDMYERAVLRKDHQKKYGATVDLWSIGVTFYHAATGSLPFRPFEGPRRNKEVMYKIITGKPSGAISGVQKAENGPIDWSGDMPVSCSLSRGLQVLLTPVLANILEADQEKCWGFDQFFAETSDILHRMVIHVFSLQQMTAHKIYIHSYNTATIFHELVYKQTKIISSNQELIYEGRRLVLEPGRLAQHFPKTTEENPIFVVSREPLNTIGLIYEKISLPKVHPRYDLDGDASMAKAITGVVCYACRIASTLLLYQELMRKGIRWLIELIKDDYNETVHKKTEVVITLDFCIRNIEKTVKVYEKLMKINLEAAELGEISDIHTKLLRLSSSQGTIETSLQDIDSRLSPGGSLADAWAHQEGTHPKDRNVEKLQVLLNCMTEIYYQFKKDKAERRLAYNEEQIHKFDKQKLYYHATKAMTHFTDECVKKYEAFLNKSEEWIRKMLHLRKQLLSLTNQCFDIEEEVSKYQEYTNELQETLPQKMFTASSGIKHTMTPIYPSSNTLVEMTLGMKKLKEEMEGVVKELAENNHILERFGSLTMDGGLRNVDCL
As to conditions: at 1 µM.

In assay [8] the target is T5, Serine/threonine-protein kinase TBK1 (Homo sapiens). As to conditions: at 10 µM.

As to `Cc1cc(Nc2nc(-c3ccccc3)nc3ccccc23)n[nH]1`, the residual activity was determined as 3% in assay [1]; 67% in assay [2]; 40% in assay [3]; 51% in assay [4]; 45% in assay [5]; 67% in assay [6]. Also, the residual activity in assay [7] came to 19%; in assay [8] it was 0%.

Values taken from ChEMBL document CHEMBL2218924, “A broad activity screen in support of a chemogenomic map for kinase signalling research and drug discovery” (Biochem J, 2013).
